# HT1080-NT tox = kills 2HG-producing HT-1080-NT fibrosarcoma cells. HT-1080-NT fibrosarcoma viability, CellTiter-Glo ATP luminescence, 48 h. Potency, µM (titrated, usually from 46.1 µM), without a hit: at the highest dose activity, negative = less viability, most hits filed as cytotoxic. 360,000 compounds, 1.6% hits;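 also: NT is the 2HG producing partner of a matched IDH1 knockdown line; 0% = DMSO-treated cells and -100% = media-only wells without cells; nearly all actives have a fitted effect of over 55% in size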
#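 Toxicity toward the 2HG-producing NT line was scored as %Activity, normalised to DMSO and no-cell wells, from CellTiter-Glo luminescence after 48 hours' treatment.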
# HT1080 IDH1KD tx = toxicity to HT-1080 IDH1 knockdown cells (counter line); HT-1080 IDH1 knockdown viability, ATP luminescence, 48 h; Potency, µM (doses to about 46.1 µM), for inactives: at the highest dose activity, negative = toxicity, actives largely listed as cytotoxic; 360,000 compounds, 2% hits;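 also: 0% = DMSO wells and -100% = cell-free medium wells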
#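 Viability of IDH1-knockdown HT-1080 fibrosarcoma cells was assessed by CellTiter-Glo after 48 h at 37 °C with titrated compound; concentration-effect curves were classified by fit quality and response size.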
# HepG2 viability = HepG2 cytotoxicity, counter-screen for TGF-b inhibitors; HepG2 CAGA-GFP viability, ATP luminescence, 18 h; Potency, µM (top dose mostly 46.1 µM), inactives show top-dose activity change, negative = cytotoxicity, actives largely listed as cytotoxic; 410,000 compounds, 0.76% hits; AID 588856
#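 CellTiter-Glo luminescence gave cytotoxicity after 18 hours at 37 degrees C. The cells were HepG2 CAGA-GFP in 1% FBS DMEM, stimulated with 500 pg/mL TGF-beta after compound addition. %Activity was normalised to no-cell wells (complete cell-killing) and DMSO (no toxicity), and curves were fitted and classified.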
# DT40 TDP1 CPT = growth inhibition of DT40 Tdp1-/-;hTDP1 cells with camptothecin (screen for TDP1 inhibitors); chicken DT40 Tdp1-/-;hTDP1 cells + 20 nM CPT, ATP luminescence, 48 h; Potency, µM (series often up to 46.2 µM), without a hit: at the highest dose activity change, negative = growth inhibition, most hits filed as inhibitors; 420,000 compounds, 12% hits; also: % is scaled to controls: 0 for no effect and ±100 for the full control effect; nearly all actives have a fitted effect of over 55% in size
#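 Cell growth measured by CellTiter-Glo luminescence after a minimum 48 h, 37 C compound exposure with 20 nM CPT in Tdp1-knockout DT40 cells stably expressing hTDP1, seeded 400/well; qHTS titration format.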
# TDP1 cell noCPT = qHTS for Inhibitors of human tyrosyl-DNA phosphodiesterase 1 (TDP1): qHTS in cells in absence of CPT | DT40 Tdp1-/- hTDP1 cells, no CPT, ATP luminescence, 48 h | Potency, µM (doses to about 46.2 µM), inactives show at the highest dose activity change, negative = growth inhibition, actives largely listed as inhibitors | 420,000 compounds, 15% hits | AID 686978, 2013; also: % is scaled to controls: 0 for no effect and ±100 for the full control effect; nearly all actives have a fitted effect of over 55% in size
#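 Chicken DT40 Tdp1-/- cells complemented with human TDP1, screened without camptothecin (DMSO vehicle only), 400 cells/well. Compounds pin-transferred, cells incubated at 37 °C for at least 48 hr. Growth read as ATP-dependent luminescence (CellTiter-Glo, 30 min at RT).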
# TGFb SMAD3 inh = blocks TGF-b signaling; 410,000 compounds, 1.2% hits; HepG2 CAGA-GFP TGF-b/SMAD3 reporter, GFP fluorescence, 18 h; TGF-beta stimulated, 500 pg/mL final; Potency, µM (titrated, usually from 46.1 µM), for inactives: at the top dose activity, negative = inhibition, usual class: inhibitors; also: % is scaled to controls: 0 for no effect and ±100 for the full control effect; nearly all actives have a fitted effect of over 65% in size
#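 Inhibition was scored as loss of TGF-beta-induced (500 pg/mL final, 18 hours, 37 degrees C) GFP in HEPG2 cells carrying a CAGA-GFP reporter, in DMEM with 1% FBS. Well GFP was summed per cell; Activity was normalised to unstimulated and stimulated DMSO wells, then concentration-response fitting.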
# An asterisk follows results filed as active; ? = inconclusive; . = no result shown; ! = a repeat was not active; [ ] = remark or other dose. An excerpt weighted towards active compounds, which were near 17% of everything screened. Calls follow the shape of the dose curve; as a rule, active = well fitted curve in the direction sought with a large enough effect; inconclusive = small, poorly fitted or top-dose-only effect, or another doubt; inactive = no such curve, though single readings can be large; an effect the other way counts as inactive or inconclusive. Potency is read from the fitted curve at half-maximal effect.
SMILES,HT1080-NT tox,HT1080 IDH1KD tx,HepG2 viability,DT40 TDP1 CPT,TDP1 cell noCPT,TGFb SMAD3 inh
CC1C/C(=N/Nc2nc3ccccc3[nH]2)CC(C)(C)C1 (centres undefined),2%,-1%,-30%,21µM*,?,?
Cc1ccc2c(c1)cc1c(=O)n(CC(=O)NC3CCCCC3)nc(C)n12,.,.,-1%,-10%,-14%,3%
CCOC(=O)C1=C(C)N(C)C(=S)NC1c1cc(OC)ccc1OC (centres undefined),1%,-10%,-6%,?,21µM*,-4%
Cc1csc(-c2nc3ccccc3n2C(C(=O)Nc2c(C)cccc2C)C2CC2)c1 (centres undefined),-12%,0%,.,?,?,.
CCCCCn1c(=O)[nH]c2cc(C(=O)N3CCN(c4cccc(Cl)c4)CC3)ccc2c1=O,.,.,5%,10µM*,?,?
Cc1noc(C)c1COc1ccccc1C(=O)N(C)CC(=O)Nc1ccc(F)c(F)c1F,7%,2%,4%,13%,7%,-4%
CCOC(=O)CN(C(=O)CSc1nnc2c(n1)[nH]c1ccc(OC)cc12)c1ccc(F)cc1,-19%,-7%,1%,21µM*,?,?
O=C(Nc1ccc(F)cc1)c1ccc2snnc2c1,20%,5%,-3%,-30%,-17%,1%
COc1ccc(NC(=O)Nc2cccc(-c3cn4cccnc4n3)c2)cc1,.,.,-7%,.,.,-5%
Cc1cc(NC(=O)C(C)SCC(=O)N(C)Cc2ccccc2F)no1 (centres undefined),7%,8%,-5%,-5%,12%,1%
CCS(=O)(=O)N1CCC(C(=O)Nc2ccccc2OC)CC1,1%,0%,9%,-9%,-6%,10%
COc1ccc(N2CCN(C(=O)CSc3nc4[nH]ncc4c(=O)n3-c3cccc4ccccc34)CC2)cc1,-23%,-13%,-2%,6.5µM*,7.3µM*,-3%
CCCSc1ncc(Cl)c(C(=O)Nc2ccc(S(=O)(=O)Nc3ncccn3)cc2)n1,-8%,-9%,1%,-6%,-5%,22%
Cc1cccc(OCCCn2c(CCNC(=O)C(C)(C)C)nc3ccccc32)c1,.,.,-16%,?,?,-14%
O=C(N/N=C\C=C\c1ccc2c(c1)OCO2)C1COc2cc3ccccc3cc2O1 (centres undefined),-3%,-4%[9.24 µM],1%,-10%,?,4%
COc1cc(/C=C(/C(=O)c2cccs2)c2nc3ccccc3[nH]2)cc(OC)c1O,?,?,13µM*,?,16µM*,?
COc1ccccc1NC(=O)CN(c1ccc(C(C)C)cc1)S(=O)(=O)c1c(C)noc1C,.,.,-29%,18µM*,23µM*,-21%
COc1cccc(N2CCN(C(=O)CCCCCn3c(=S)[nH]c4cc5c(cc4c3=O)OCO5)CC2)c1,9%,10%,-18%,21µM*,?,3%
Cc1cccc(C)c1NC(=O)Nc1csc2c1CCCC2,.,.,-5%,-14%,-13%,-10%
CCOc1ccc(N(CC(=O)NCCSCc2ccco2)S(=O)(=O)c2ccc(C)cc2)cc1,-23%,-19%,-5%,18µM*,?,-4%
CC(=O)c1cccc(NC(=S)NCCc2ccc(Cl)cc2)c1,-3%,0%,-20%,?,18µM*,-19%
O=C(NCC[C@@H]1CC[C@@H](NS(=O)(=O)Cc2ccccc2)[C@@H](CO)O1)C1CC1,22%,19%,.,-7%,6%,.
COc1ccc(-n2nc(C(=O)NCc3ccc(F)cc3)c3c4ccccc4n(C)c3c2=O)cc1,.,.,9%,-2%,5%,-6%
O=C(c1cc(-c2ccccc2)nc2ccccc12)N1CCCc2ccccc21,-3%,-11%,3%,?,23µM*,?
CCN(C[C@H]1N[C@@](Cc2ccccc2)(C(=O)OC)[C@H]2C(=O)N(C)C(=O)[C@@H]12)S(=O)(=O)c1ccc(OC(F)(F)F)cc1,-12%,-9%,-8%,?,16µM*,-21%
SMILES,HT1080-NT tox,HT1080 IDH1KD tx,HepG2 viability,DT40 TDP1 CPT,TDP1 cell noCPT,TGFb SMAD3 inh
CCCCN(C)C(=O)c1ccc(Nc2nc(C(N)CCc3ccccc3)cs2)nc1 (centres undefined),18µM*,23µM*,-89%,15µM*,21µM*,?
COC[C@H]1CCCN1c1ccc2c(c1)O[C@H](COCc1ccccc1)CN([C@@H](C)c1ccccc1)S2(=O)=O,10%,1%,.,?,16µM*,.
COc1ccc(C2=C/C(=C\c3ccccc3OC(C)=O)C(=O)O2)cc1,3%,-1%,-3%,21µM*,15µM*,6%
COC(=O)CC1C(=O)NCCN1C(=O)CSc1nc2ccccc2c(=O)n1CC(C)C (centres undefined),-1%,4%,-6%,4%,?,7%
Cc1cccc(NC(=S)NCCc2ccccc2)n1,-10%,-11%,-3%,?,16µM*,-21%
O=c1[nH]c2ccc(NCc3ccccc3OCc3ccc(Cl)cc3)cc2[nH]1,16µM*,?,-30%,23µM*,?,?
CCCCCCCCCCCCCCCC(=O)OC(C)C,.,.,.,-1%,-3%,.
CCOC(=O)c1ccccc1NC(=O)COC(=O)CC(C)(C)CC1=NS(=O)(=O)c2ccccc2N1,.,.,-31%,?,?,?
O=C(NCCCc1ccccc1)C1CC1,12%,23%,-4%,6%,6%,-2%
Clc1ccc2c(c1)C(N1CCNCC1)=Nc1ccccc1O2,-12%,4%,1%,15µM*!,7.3µM*!,-5%
COc1ccc(OC)c(-n2c(C)ccc2-c2ccc(S(C)(=O)=O)cc2)c1,-1%,-1%,-7%,18µM*,?,-20%
COC(=O)C1=C(C)N(Cc2ccco2)C(=O)/C1=C\c1ccc([N+](=O)[O-])cc1,?,?,-41%,16µM*,?,?
C/C(=N/OCO/N=C(\C)c1ccc(F)cc1F)c1ccc(F)cc1F,9%,0%,-1%,-2%,1%,4%
COc1ccc(CN2CCN(Cc3cccc(Oc4ccccc4)c3)CC2)c(OC)c1OC,?,-16%,-34%,?,?,?
COc1ccccc1Nc1cc(C)nc(Nc2ccccc2OC)n1,1%,1%,-41%,21µM*,23µM*,-10%

# Screening data: PubChem, National Center for Advancing Translational Sciences (NCATS)
